Results on 40 compounds are retold here after PubChem BioAssay (Tox21).

“And” between values parts separate entries of the source, which are not always exact repeats. Identical values can stand only once. Records with an inconclusive call do not appear. Where a structure was tested more than once in an assay, its records may differ in their call. The source made the active and inactive calls. Calls come from the whole dose curve; as a rule, active = well fitted cell-killing curve with a large enough effect in the repeat runs; inconclusive = weak or mixed curves; inactive = no such curve, though single readings can be large or run the other way.
% is set by controls: 0 for no effect and ±100 for the full control effect; potency is the fitted concentration of half-maximal effect.

This assay can be described thus: qHTS assay for identifying genotoxic compounds that show differential cytotoxicity against isogenic chicken DT40 cell lines with known DNA damage response pathways - Rad54/Ku70 mutant cell line (AID 743015). Note: nearly all actives have a fitted effect of over 60% in size. The conditions noted are these: DT40 Rad54/Ku70 mutant viability, CellTiter-Glo, 40 h; series mostly up to 66.8 µM; activity change, negative = cytotoxicity: at the top concentration. An excerpt:
National Center for Advancing Translational Sciences [NCATS]
NIH Chemical Genomics Center [NCGC]
U.S. Environmental Protection Agency [EPA]
National Institutes of Environmental Health Sciences [NIEHS]
National Toxicology Program [NTP]
U.S. Food and Drug Administration [FDA]
DNA repair pathways play a critical role in cellular homeostasis by repairing DNA damage induced by endogenous processes and xenobiotics. Isogenic chicken DT40 cell lines deficient in different DNA repair pathways can be used to identify genotoxic compounds and aid in characterizing the nature of the DNA damage induced. Two DNA repair-deficient cell lines with disrupted genes, Rad54/Ku70 or Rev3, were used to screen the Tox21 10K compound library. Possible genotoxicity was based on the presence of a significant increase in cytotoxicity in one or more of the DNA repair-deficient cell lines compared to that observed in the parental DNA repair-proficient cell line. CellTiter Glo viability assay (Promega, Madison, WI) was used to measure cell viability in these cells after compound treatment. This assay includes the data from the Rad54/Ku70 mutant cell line.
Tox21 Assay Protocol Summary:
300 DT40 mutant cells in 5 uL/well were dispensed into white, solid-bottom 1536-well plates using a Multidrop Combi (ThermoFisher Scientific, Waltham, MA) dispenser. After the assay plates were incubated at 37 C/5% CO2 for approximately 0.5 hour, 23 nL of compounds dissolved in DMSO, positive controls or DMSO only was transferred into the assay plate by a pintool work station (Kalypsys, San Diego, CA). The assay plates were incubated at 37 C/5% CO2 for 40 hours. After 5 uL per well of CellTiter-Glo reagent was added into each well of the assay plates, the plates were incubated for 30 min at room temperature and the luminescence intensity of the plates was measured using a ViewLux (PerkinElmer, Shelton, CT) plate reader.
As for `N#CC(C#N)=C(C#N)C#N`, the “activity change, negative = cytotoxicity” value is -1.08% [at 95.1 µM] (inactive). Turning to `O=C1c2ccccc2C(=O)N1SC(Cl)(Cl)Cl`, the Potency was 135 nM (active) and 154 nM (active). As for `CCOC(=O)c1cncn1C(C)c1ccccc1` (stereo not given), the “activity change, negative = cytotoxicity” value was -9.66% [at 30.7 µM] (inactive).

Consider `CN(C)N`, for which the “activity change, negative = cytotoxicity” value is 9.37% (inactive). On the same count and under the same terms, to `O=C(O)c1cc(I)cc(I)c1I` belongs 12.2% [at 95.1 µM] (inactive); to `c1ccc2c(c1)sc1ccccc12`, 2.97% (inactive). Same read-out and setting: to `C1CS1` belongs 8.88% [at 95.1 µM] (inactive).

With `COP(=O)(OC)OC(Br)C(Cl)(Cl)Br` (stereo not given), the Potency was 38.6 µM (active) and 21.7 µM (active).

Consider `CCCBr`, for which the “activity change, negative = cytotoxicity” value is 6.39% (inactive).

`CCCCC1C(=O)NC(=O)N(C2CCCCC2)C1=O` (stereo not given): the “activity change, negative = cytotoxicity” value is 2.56% (inactive). Same read-out and setting: the figure for `CC(C)CCCCCCCOC(=O)c1ccccc1C(=O)OCCCCCCCC(C)C` is -16.6% (inactive); for `O=C(O)C(Cl)(Cl)Br` it is 9.71% [at 95.1 µM] (inactive).

Turning to `O=S(=O)(Cl)Cl`, the “activity change, negative = cytotoxicity” value was -2.82% (inactive). Same read-out and setting: the figure for `CCCCCCCCCCCCCCCl` is -0.237% [at 95.1 µM] (inactive); for `OC[P+](CO)(CO)CO` it is -0.19% (inactive). For the compound `CC(O)CN1CCN(CC(=O)[O-])CCN(CC(=O)[O-])CCN(CC(=O)[O-])CC1.[Gd+3]` (stereo not given), the Potency entry was “inactive”. Regarding `C=CC(=O)OCC`, the “activity change, negative = cytotoxicity” value was 6.19% [at 95.1 µM] (inactive). On to `CC(C)(C)OOC(C)(C)CCC(C)(C)OOC(C)(C)C`, for which the “activity change, negative = cytotoxicity” value is -9.52% (inactive). `O=C(Cc1ccccc1)OCCc1ccccc1`: the Potency was 61.1 µM (active).

Take `COc1ccc(C(O)(c2cncnc2)C2CC2)cc1` (stereo not given): the “activity change, negative = cytotoxicity” value was -22.3% (inactive).

As to `CCOP(=S)(S)OCC`, the “activity change, negative = cytotoxicity” value was 14.4% [at 95.1 µM] (inactive). On the same count and under the same terms, to `COC1=CC(=O)O[C@@H](/C=C/c2ccc3c(c2)OCO3)C1` belongs -12.3% (inactive); to `OCCSSCCO`, -2.4% (inactive); to `CCCCCCCCP(=O)(O)O`, -1.78% (inactive). Consider `O=[N+]([O-])O[C@H]1CO[C@H]2[C@@H]1OC[C@H]2O[N+](=O)[O-]`, for which the “activity change, negative = cytotoxicity” value is 5.48% (inactive). Same read-out and setting: to `O=C(Cc1ccccc1)c1ccccc1` belongs 0.516% (inactive); to `CCC[N+](CCC)(CCC)CCC`, -7.97% (inactive).

Regarding `CCCCCCCCCCCC[N+](C)(C)CCOc1ccccc1`, the Potency was 2.66 µM (active) and 6.11 µM (active). `O=C(N[C@H]1CN2CCC1CC2)c1ccc2c(c1)OCCO2`: the “activity change, negative = cytotoxicity” value was -6.18% (inactive).

Turning to `COc1ccc2c(c1OC)C(=O)O[C@H]2[C@@H]1c2cc3c(cc2CCN1C)OCO3`, the “activity change, negative = cytotoxicity” value is -0.957% (inactive). In the case of `COc1ccccc1N1CCNCC1`, the “activity change, negative = cytotoxicity” value was 2.15% (inactive). Still for that read-out and setting: to `CCC(C)(C)O` belongs -3.08% (inactive).

Consider `Nc1cc(Cl)cc(C(=O)O)c1Cl`, for which the Potency entry was “inactive”. On the same count and under the same terms, to `c1ccc2sc(SNC3CCCCC3)nc2c1` belongs “inactive and 54.5 µM (active)”. On to `CCOC(=O)NC(O)C(Cl)(Cl)Cl` (stereo not given), for which the “activity change, negative = cytotoxicity” value is 0.84% (inactive). `O=C([O-])c1ccccn1.O=C([O-])c1ccccn1.O=C([O-])c1ccccn1.[Cr+3]`: the “activity change, negative = cytotoxicity” value is -1.43% (inactive).

Regarding `COC(=O)Cc1ccccc1`, the “activity change, negative = cytotoxicity” value is 11.1% (inactive). The same measure, in the same setting: to `CCCCCBr` belongs 1.84% [at 95.1 µM] (inactive).

As for `O=CC=O`, the Potency result was “inactive”.

For `CCCC[N+](CCCC)(CCCC)CCCC`, the Potency is 2.43 µM (active).
